# Laboratory results from PubChem BioAssay.
# “And” between values parts separate entries of the source, which are not always exact repeats. Identical values can stand only once. The source made the active and inactive calls.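 The calls were made as follows, unless noted: active = inhibition at or above 50% relative to wild type and mutant plate controls; inactive = inhibition below 50%.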
# How the values were obtained:
# [1] = inhibitors of TNFa-induced NFkB p65 translocation, primary screen, imaging, HUVEC, MLSMR starter and 10KST1 sets (AID 438;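 active = inhibition above 20% together with a positive visual image hit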;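 also: compound added about 3h40 before a 20 min TNFalpha stimulation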;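 as to inhibition: signal is the nuclear over cytoplasmic p65 intensity ratio per well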); conditions: HUVEC TNFa-induced p65 nuclear translocation; cell count: measured here: nuclei count (cytotoxicity indicator), at 2.08 µM unless noted; inhibition: at 2 µM, stronger effect = higher value unless noted
# [2] = inhibitors of mutant huntingtin aggregation, primary screen, imaging, exon1htt(103Q)mCFP cells, high-content imaging (AID 483;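 active = visual image review flags a hit and inhibition of aggregation exceeds 20%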;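 also: compound exposure lasted 3 days before fixation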;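 as to nuclei count: percent of the per-plate median nuclei count of sample wells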); conditions: exon1htt(103Q)mCFP cell line, aggregate imaging, at 2 µM; inhibition of aggregation: stronger effect = higher value; nuclei count: measured here: cell count, toxicity
# [3] = inhibitors of E-selectin induction by TNFa, primary screen, imaging, HUVEC, immunofluorescence, MLSMR starter and 10KST1 sets (AID 487;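 active = visually confirmed hit in the image check and inhibition above 20%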;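 as to inhibition: signal is fraction of cell area covered by stained E-selectin grains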;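 as to nuclei count: 100% = median nuclei count of all wells on the same plate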); conditions: HUVEC TNFalpha-induced E-selectin immunofluorescence imaging, at 2 µM; inhibition: stronger effect = higher value; nuclei count: measured here: cell number, toxicity
# [4] = DUSP6 inhibitors restoring Erk phosphorylation by chemical complementation, primary imaging in DUSP6-transfected HeLa (AID 609;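 active = compounds giving at least 50% inhibition in the cell-based MKP-3 phosphatase rescue imaging test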;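 as to inhibition: phospho-Erk level distribution per well compared with pooled transfected vehicle control wells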); conditions: HeLa MKP-3 transfected, phospho-Erk imaging KS statistic, at 10 µM
# [5] = molecular target: Dual specificity protein phosphatase 6 (Homo sapiens) (UniProt Q16828); test: as above; conditions: HeLa MKP-3 transfected, phospho-Erk imaging KS statistic, at 10 µM, stronger effect = higher value
# [6] = molecular target: Voltage-gated potassium channel subunit beta-2 (Rattus norvegicus) (UniProt P62483); test: KvBeta enzyme negative modulators, primary screen, biochemical, NADPH fluorescence (AID 622;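 active = fluorescence slope higher than the sample average by over 3 SD, cut at about -0.22 in these data, passing the limit was not always enough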;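 also: slope of raw intensity against log time taken from 70 to 1610 s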); conditions: recombinant KvBeta, 4-cyanobenzaldehyde reduction, at 10 µM, stronger effect = higher value
# [7] = molecular target: Voltage-gated potassium channel subunit beta-2 (Rattus norvegicus) (UniProt P62483); test: KvBeta positive modulators, primary screen, biochemical, NADPH fluorescence (AID 623;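 active = NADPH fluorescence slope more negative than the mean of all samples by about 3 SD, 99.7% confidence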;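 also: fluorescence intensity change per second fitted from 20 to 320 s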); conditions: Recombinant KvBeta, NADPH fluorescence decrease slope, 10 min; at 10 µM; stronger effect = lower value
# [8] = molecular target: Alpha-2C adrenergic receptor (Homo sapiens) (UniProt P18825); test: modulators of alpha2C/GIRK thallium flux, primary screen, cell-based, HEK293 alpha2C/GIRK1/2 (AID 624;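 active = fluorescence slope after compound addition differing from the mean of all screened samples at 99.7% confidence, in either direction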;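 also: slope of fluorescence ratio to pre-addition baseline per second over 15 to 24 s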); conditions: thallium flux BTC fluorescence, at 10 µM, actives lie on both sides
# [9] = inhibitors of larval lipid processing in zebrafish, primary screen, whole organism, PED6 fluorescence, gall bladder and intestine (AID 686;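 active = a full or partial loss of lipid-probe fluorescence in the fish gall bladder, intestine or both, judged by eye; inactive = no fluorescence loss, or compound toxic to the fish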;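 also: larvae 5 to 7 days old with five fish per well; signal comes from phospholipase A2 cleavage of quenched PED6 carried via bile; overnight exposure to compound and PED6 before scoring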); conditions: Zebrafish larvae PED6 lipid processing, fluorescence scoring
# [10] = inhibitors of Chlamydomonas gravitaxis, primary screen, whole organism, Chlamydomonas reinhardtii, WT vs cilia-less mutant, absorbance, 96-well (AID 463189); conditions: OD600 absorbance, 2 days, at 10 µM, stronger effect = higher value;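 also: 0% = wild type cc124 cells in DMSO and 100% = ciliumless bld1 mutant cells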
# [11] = inhibitors of Sendai virus-induced IRF3 signaling, primary screen, TLR/RLR signaling modifier project, cell-based, Sendai virus stimulus, luciferase, 10K MLSCN set (AID 602276;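 active = inhibition at or above 50% at 10 µM; inactive = inhibition below 50%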;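 also: firefly luciferase from ISG56 promoter only with Renilla not read in this screen; 0% = Sendai virus plus DMSO and 100% = medium plus DMSO without virus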); conditions: HEK293 RL24 IRF3 luciferase reporter, at 10 µM, stronger effect = higher value
# [12] = inhibitors of poly I:C-induced TLR3 signaling, primary screen, cell-based, poly I:C stimulus, luciferase, 10K MLSCN set (AID 602277;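 active = inhibition of the reporter signal at or above 50%; inactive = inhibition below 50%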); conditions: HEK293-TLR3 RL24 IRF3 luciferase reporter, at 10 µM, stronger effect = higher value
# [13] = molecular target: Muscarinic acetylcholine receptor M4 (Homo sapiens) (UniProt P08173); test: compounds altering M4/GIRK thallium flux, either direction, primary screen, M4 allosteric agonist project, cell-based, HEK293 M4/GIRK, BTC-AM (AID 625;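 active = fluorescence slope after compound addition differing from the mean of all tested samples at 99.7% confidence, mostly higher but some lower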;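 also: thallium influx through GIRK channels coupled to M4 in HEK293 cells with BTC-AM dye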); conditions: at 10 µM, actives lie on both sides
# [14] = measured here: cell density z-score
# [15] = measured here: nuclear c-Myc green intensity z-score
# [16] = measured here: nuclear pErk red intensity z-score, stronger effect = higher value
# Chain of Dual specificity protein phosphatase 6 (Homo sapiens) (Q16828 whole entry, looked up): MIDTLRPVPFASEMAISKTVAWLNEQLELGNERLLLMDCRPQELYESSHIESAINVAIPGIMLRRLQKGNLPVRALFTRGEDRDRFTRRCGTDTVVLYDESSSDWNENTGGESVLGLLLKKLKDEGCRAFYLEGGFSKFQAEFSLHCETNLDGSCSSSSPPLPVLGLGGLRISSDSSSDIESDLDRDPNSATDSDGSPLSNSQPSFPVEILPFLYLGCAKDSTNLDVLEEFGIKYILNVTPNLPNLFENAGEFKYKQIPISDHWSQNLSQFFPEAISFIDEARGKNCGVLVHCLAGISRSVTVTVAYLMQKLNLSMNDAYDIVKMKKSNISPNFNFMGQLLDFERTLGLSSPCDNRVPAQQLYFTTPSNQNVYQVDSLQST
# Chain of Voltage-gated potassium channel subunit beta-2 (Rattus norvegicus) (P62483 whole entry, looked up): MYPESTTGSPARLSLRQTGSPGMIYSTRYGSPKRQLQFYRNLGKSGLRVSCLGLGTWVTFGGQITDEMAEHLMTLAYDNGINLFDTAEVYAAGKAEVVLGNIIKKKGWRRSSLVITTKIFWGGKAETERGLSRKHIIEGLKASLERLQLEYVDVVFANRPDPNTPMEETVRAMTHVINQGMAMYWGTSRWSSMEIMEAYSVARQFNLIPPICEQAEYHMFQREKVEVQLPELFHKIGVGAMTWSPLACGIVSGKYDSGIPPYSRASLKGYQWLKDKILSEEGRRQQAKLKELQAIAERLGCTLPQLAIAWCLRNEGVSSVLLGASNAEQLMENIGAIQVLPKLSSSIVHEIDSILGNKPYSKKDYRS
# Chain of Alpha-2C adrenergic receptor (Homo sapiens) (P18825 whole entry, looked up): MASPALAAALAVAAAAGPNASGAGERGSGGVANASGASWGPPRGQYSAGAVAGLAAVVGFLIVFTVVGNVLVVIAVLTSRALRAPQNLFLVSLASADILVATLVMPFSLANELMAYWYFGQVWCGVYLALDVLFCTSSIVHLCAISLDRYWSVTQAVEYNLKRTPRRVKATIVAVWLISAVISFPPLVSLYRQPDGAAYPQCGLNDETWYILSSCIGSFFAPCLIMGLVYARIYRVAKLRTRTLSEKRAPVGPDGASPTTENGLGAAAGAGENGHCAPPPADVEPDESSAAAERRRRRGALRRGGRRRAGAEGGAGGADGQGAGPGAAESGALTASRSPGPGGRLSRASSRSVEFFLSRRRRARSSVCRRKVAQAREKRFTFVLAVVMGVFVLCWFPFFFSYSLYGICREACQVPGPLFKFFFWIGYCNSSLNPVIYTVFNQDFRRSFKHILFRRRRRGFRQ
# Chain of Muscarinic acetylcholine receptor M4 (Homo sapiens) (P08173 whole entry, looked up): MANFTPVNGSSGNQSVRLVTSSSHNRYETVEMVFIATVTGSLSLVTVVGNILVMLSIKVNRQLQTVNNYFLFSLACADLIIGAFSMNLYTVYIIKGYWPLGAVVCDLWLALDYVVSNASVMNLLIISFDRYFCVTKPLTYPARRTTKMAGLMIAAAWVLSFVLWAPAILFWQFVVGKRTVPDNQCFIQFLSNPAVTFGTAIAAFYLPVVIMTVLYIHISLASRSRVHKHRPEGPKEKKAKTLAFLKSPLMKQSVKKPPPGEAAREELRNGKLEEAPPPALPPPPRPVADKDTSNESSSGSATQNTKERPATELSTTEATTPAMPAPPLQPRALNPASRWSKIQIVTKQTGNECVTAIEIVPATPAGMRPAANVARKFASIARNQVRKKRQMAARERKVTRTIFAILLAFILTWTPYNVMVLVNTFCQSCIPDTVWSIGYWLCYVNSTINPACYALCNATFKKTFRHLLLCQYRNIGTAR
smiles,measurement,setting,value
CN1CCN(C(=O)OC2c3nccnc3C(=O)N2c2ccc(Cl)cn2)CC1 (stereo unspecified),cell count,[1],563
same,inhibition,[1],-7.6% (inactive)
same,inhibition of aggregation,[2],-7% (inactive)
same,nuclei count,[2],109%
same,inhibition,[3],-132% (inactive)
same,nuclei count,[3],114%
same,z-score,[4]; [14],-0.576
same,z-score,[4]; [15],-1.54
same,z-score,[4]; [16],0.116
same,inhibition,[5],3.45% (inactive)
same,fluorescence slope,[6],-0.501 (inactive)
same,NADPH fluorescence slope,[7],-7.3e-05 (inactive)
same,slope,[8],0.00689 (inactive)
same,outcome,[9],inactive
same,inhibition,[10],4.29% (inactive) and -9.06% (inactive)
same,inhibition,[11],15.5% (inactive)
same,inhibition,[12],43.6% (inactive)
COc1ccc2[nH]cc(CCN(C)C)c2c1,cell count,[1],560
same,inhibition,[1],-3.3% (inactive)
same,inhibition of aggregation,[2],-16.8% (inactive)
same,nuclei count,[2],95.6%
same,inhibition,[3],-34% (inactive)
same,nuclei count,[3],102%
same,z-score,[4]; [14],-0.633
same,z-score,[4]; [15],0.535
same,z-score,[4]; [16],0.345
same,inhibition,[5],3.59% (inactive)
same,fluorescence slope,[6],-0.516 (inactive)
same,NADPH fluorescence slope,[7],1.6e-07 (inactive)
same,slope,[8],0.00666 (inactive)
same,outcome,[9],inactive
same,inhibition,[10],12.8% (inactive) and -9.88% (inactive)
same,inhibition,[11],7.44% (inactive)
same,inhibition,[12],13.2% (inactive)
NCCc1ccc(O)cc1,cell count,[1],431
same,inhibition,[1],6% (inactive)
same,inhibition of aggregation,[2],11.4% (inactive)
same,nuclei count,[2],95.7%
same,inhibition,[3],22.3% (inactive)
same,nuclei count,[3],92.7%
same,fluorescence slope,[6],-0.573 (inactive)
same,NADPH fluorescence slope,[7],-7e-05 (inactive)
same,fluorescence slope,[13],0.00467 (inactive)
same,inhibition,[10],7.08% (inactive)
same,inhibition,[11],12.8% (inactive)
same,inhibition,[12],19% (inactive)
Clc1ccc(COC(Cn2ccnc2)c2ccc(Cl)cc2Cl)cc1 (stereo unspecified),cell count,[1],571
same,inhibition,[1],"-2% [at 2 µM, stronger effect = higher value, 0% TNFa-plus-vehicle, 100% no-TNFa wells] (inactive)"
same,inhibition of aggregation,[2],-19.8% (inactive)
same,nuclei count,[2],61.4%
same,inhibition,[3],-14.8% (inactive)
same,nuclei count,[3],106%
same,z-score,"[4]; measured here: cell density z-score, cells stimulated with TPA for 15 min",0.542
same,z-score,"[4]; measured here: nuclear c-Myc green intensity z-score, cells stimulated with TPA for 15 min",1.67
same,z-score,"[4]; measured here: nuclear pErk red intensity z-score, stronger effect = higher value, cells stimulated with TPA for 15 min",-0.914
same,inhibition,[5],13.3% [cells stimulated with TPA for 15 min] (inactive)
same,fluorescence slope,[6],-0.51 (inactive)
same,NADPH fluorescence slope,[7],4.6e-06 (inactive)
same,slope,[8],0.00388 (inactive)
same,outcome,[9],inactive; toxic [screened at 20 µM (by protocol)]
same,inhibition,[10],41.7% (inactive)
same,inhibition,[11],22.8% (inactive)
same,inhibition,[12],32.2% (inactive)
[N-]=[N+]=CC(=O)OC[C@H](N)C(=O)O,cell count,[1],594
same,inhibition,[1],-4% (inactive)
same,inhibition of aggregation,[2],-0.4% (inactive)
same,nuclei count,[2],104%
same,inhibition,[3],-25.7% (inactive)
same,nuclei count,[3],133%
same,z-score,[4]; [14],-0.1
same,z-score,[4]; [15],-0.513
same,z-score,[4]; [16],-0.992
same,inhibition,[5],25.1% (inactive)
same,fluorescence slope,[6],-0.53 (inactive)
same,NADPH fluorescence slope,[7],2.4e-05 (inactive)
same,slope,[8],0.00503 (inactive)
same,outcome,[9],inactive
same,inhibition,[10],-8.35% (inactive)
same,inhibition,[11],16.7% (inactive)
same,inhibition,[12],21.9% (inactive)
CCOc1ccc(-n2c(O)c(C=Nc3ccc(N(CC)CC)cc3)c(=O)[nH]c2=O)cc1,cell count,[1],366
same,inhibition,[1],-4.7% (inactive)
same,inhibition,[3],-63.9% (inactive)
same,nuclei count,[3],138%
same,z-score,[4]; [14],0.258
same,z-score,[4]; [15],-1.14
same,z-score,[4]; [16],0.567
same,inhibition,[5],14% (inactive)
same,fluorescence slope,[6],-0.361 (inactive)
same,NADPH fluorescence slope,[7],-0.000118 (inactive)
same,slope,[8],-0.0068 (active)
same,outcome,[9],inactive
same,inhibition,[10],-4.04% (inactive)
COc1cc2[nH]c(=O)n(-c3cccc(Cl)c3)c(=O)c2cc1OC,cell count,[1],636
same,inhibition,[1],-0.6% (inactive)
same,inhibition,[3],-128% (inactive)
same,nuclei count,[3],159%
same,z-score,[4]; [14],0.96
same,z-score,[4]; [15],-1.11
same,z-score,[4]; [16],1.07
same,inhibition,[5],-1.12% (inactive)
same,fluorescence slope,[6],-0.467 (inactive)
same,NADPH fluorescence slope,[7],-0.000203 (inactive)
same,slope,[8],0.00492 (inactive)
same,outcome,[9],inactive
same,inhibition,[10],-6.85% (inactive)
O=c1[nH]c2ccccc2c(=O)n1-c1cccc(Cl)c1,cell count,[1],545
same,inhibition,[1],-5.4% (inactive)
same,inhibition,[3],40% (inactive)
same,nuclei count,[3],129%
same,z-score,[4]; [14],-1.11
same,z-score,[4]; [15],2.35
same,z-score,[4]; [16],0.728
same,inhibition,[5],-18.6% (inactive)
same,fluorescence slope,[6],-0.461 (inactive)
same,NADPH fluorescence slope,[7],-7e-06 (inactive)
same,slope,[8],0.00622 (inactive)
same,outcome,[9],inactive
same,inhibition,[10],11.1% (inactive)
O=c1[nH]c(=O)n(CCc2ccccc2)c(O)c1C=NCCCn1ccnc1,cell count,[1],364
same,inhibition,[1],-0.9% (inactive)
same,inhibition,[3],-29% (inactive)
same,nuclei count,[3],94.5%
same,z-score,[4]; [14],-0.281
same,z-score,[4]; [15],-0.0547
same,z-score,[4]; [16],0.509
same,inhibition,[5],-2.59% (inactive)
same,fluorescence slope,[6],-0.581 (inactive)
same,NADPH fluorescence slope,[7],1.1e-06 (inactive)
same,slope,[8],0.00497 (inactive)
same,outcome,[9],inactive
same,inhibition,[10],35.6% (inactive)
Cn1c(O)c(C=NC2CCN(Cc3ccccc3)CC2)c(=O)n(C)c1=O,cell count,[1],440
same,inhibition,[1],1% (inactive)
same,inhibition,[3],-22.6% (inactive)
same,nuclei count,[3],136%
same,z-score,[4]; [14],0.0201
same,z-score,[4]; [15],1.2
same,z-score,[4]; [16],0.0643
same,inhibition,[5],4.25% (inactive)
same,fluorescence slope,[6],-0.401 (inactive)
same,NADPH fluorescence slope,[7],-1.9e-05 (inactive)
same,slope,[8],0.00599 (inactive)
same,outcome,[9],inactive
same,inhibition,[10],0.967% (inactive)
CCN(CC)c1ccc(N=Cc2c(O)n(-c3cc(OC)ccc3OC)c(=O)[nH]c2=O)cc1,cell count,[1],462
same,inhibition,[1],2.1% (inactive)
same,inhibition,[3],-25.3% (inactive)
same,nuclei count,[3],172%
same,z-score,[4]; [14],-0.53
same,z-score,[4]; [15],0.14
same,z-score,[4]; [16],0.193
same,inhibition,[5],16.8% (inactive)
same,fluorescence slope,[6],-0.37 (inactive)
same,NADPH fluorescence slope,[7],-5.8e-05 (inactive)
same,slope,[8],0.00328 (inactive)
same,outcome,[9],inactive
same,inhibition,[10],34.9% (inactive)
CCCCSP1(=S)NCCCO1 (stereo unspecified),cell count,[1],490
same,inhibition,[1],-12.8% (inactive)
same,inhibition,[3],-2.8% (inactive)
same,nuclei count,[3],116%
same,z-score,[4]; [14],0.851
same,z-score,[4]; [15],-1.48
same,z-score,[4]; [16],-1.55
same,inhibition,[5],9.39% (inactive)
same,fluorescence slope,[6],-0.465 (inactive)
same,NADPH fluorescence slope,[7],-0.000374 (inactive)
same,slope,[8],0.00445 (inactive)
same,outcome,[9],inactive
same,inhibition,[10],18.8% (inactive)
